For some of these results: Measured potencies and affinities stand elsewhere.
Key:
Design in all cases: scale not given: direction of the effect not stated beside the values
[1] = molecular target: Protein translocase subunit SecA (Escherichia coli (strain K12)) (UniProt P10408); assay: Assay to Identify E. coli SecA ATPase Inhibitors; format: functional; conditions: 30 µM
[2] = molecular target: T1, Ubiquitin-activating enzyme e1, putative (Leishmania donovani (strain BPK282A1)) (UniProt E9BSI1); assay: Leishmania donovani Ubiquitin Activating Enzyme (LdE1); format: functional; conditions: 30 µM
T1 sequence (whole entry): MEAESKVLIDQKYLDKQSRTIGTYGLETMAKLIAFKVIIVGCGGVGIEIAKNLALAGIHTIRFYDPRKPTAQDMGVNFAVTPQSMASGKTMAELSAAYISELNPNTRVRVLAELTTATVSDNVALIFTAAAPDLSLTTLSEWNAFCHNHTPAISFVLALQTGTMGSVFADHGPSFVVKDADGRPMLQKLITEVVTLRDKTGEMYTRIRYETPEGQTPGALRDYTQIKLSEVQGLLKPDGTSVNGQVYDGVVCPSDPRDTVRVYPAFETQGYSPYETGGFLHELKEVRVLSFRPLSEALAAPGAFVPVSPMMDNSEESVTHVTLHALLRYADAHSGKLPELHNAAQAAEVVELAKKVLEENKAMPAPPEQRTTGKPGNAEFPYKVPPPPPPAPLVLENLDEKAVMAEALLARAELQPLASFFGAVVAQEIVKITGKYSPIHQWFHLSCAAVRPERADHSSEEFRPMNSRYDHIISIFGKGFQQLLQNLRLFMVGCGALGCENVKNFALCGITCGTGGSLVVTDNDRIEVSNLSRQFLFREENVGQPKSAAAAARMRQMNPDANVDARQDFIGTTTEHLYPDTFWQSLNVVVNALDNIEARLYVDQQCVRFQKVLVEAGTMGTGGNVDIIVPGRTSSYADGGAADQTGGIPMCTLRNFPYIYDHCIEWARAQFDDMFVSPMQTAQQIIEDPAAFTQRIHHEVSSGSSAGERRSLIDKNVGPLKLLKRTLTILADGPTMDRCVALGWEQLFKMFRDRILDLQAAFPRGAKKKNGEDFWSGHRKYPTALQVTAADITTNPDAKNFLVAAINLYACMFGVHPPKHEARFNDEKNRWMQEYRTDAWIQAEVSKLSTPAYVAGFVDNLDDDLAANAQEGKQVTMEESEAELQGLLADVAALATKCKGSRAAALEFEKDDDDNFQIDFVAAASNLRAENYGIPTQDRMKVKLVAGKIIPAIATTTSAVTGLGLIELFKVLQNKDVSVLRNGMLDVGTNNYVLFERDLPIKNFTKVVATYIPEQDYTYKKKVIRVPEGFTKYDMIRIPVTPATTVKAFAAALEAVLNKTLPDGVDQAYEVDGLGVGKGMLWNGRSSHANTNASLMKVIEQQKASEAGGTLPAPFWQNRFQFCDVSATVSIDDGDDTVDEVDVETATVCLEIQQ

[3] = molecular target: AMP-activated protein kinase, AMPK (Homo sapiens) (UniProt P54646+O43741+P54619+Q9UGJ0+Q9Y478+Q13131+Q9UGI9); assay: AMP-dependent Kinase enzyme assay. An in vitro enzyme assay that detects ADP turnover that is directly proportional to AMPK activity. This uses naive AMPK that is activated during the assay with MK-8722; format: functional; conditions: 30 µM
[4] = molecular target: Sialic acid-binding Ig-like lectin 9 (Homo sapiens) (UniProt Q9Y336); assay: Hs-Siglec9 ALPHAscreen SOP 20170721; conditions: 10 µM
Trypanosoma cruzi = assay: Trypanosoma cruzi phosphomannomutase and mannose-1-phosphate guanylyltransferase assay; format: functional; conditions: 10 µM
[5] = molecular target: T2, Arginase-2, mitochondrial (Homo sapiens) (UniProt P78540); assay: in vitro enzyme assay to detect the production of urea directly proportional to the activity of Arginase II; format: functional; conditions: 33.3 µM; also: in the data most compounds retested in dose-response had high values
T2 sequence (whole entry): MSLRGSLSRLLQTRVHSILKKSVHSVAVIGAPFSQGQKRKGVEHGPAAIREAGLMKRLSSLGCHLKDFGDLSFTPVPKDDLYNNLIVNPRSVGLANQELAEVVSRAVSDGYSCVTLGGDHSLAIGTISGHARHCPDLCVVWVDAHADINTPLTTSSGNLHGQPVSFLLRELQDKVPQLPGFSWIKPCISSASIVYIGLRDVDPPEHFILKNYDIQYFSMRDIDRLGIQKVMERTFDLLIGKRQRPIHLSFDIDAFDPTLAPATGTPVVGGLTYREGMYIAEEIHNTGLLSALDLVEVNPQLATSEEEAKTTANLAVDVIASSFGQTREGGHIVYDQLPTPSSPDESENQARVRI

[6] = molecular target: T3, Proteasome subunit beta (Trypanosoma cruzi) (UniProt O96673); assay: Trypanosoma cruzi proteasome chymotrypsin-like activity (TcProtChymo) assay.; also: in the data most compounds retested in dose-response had high values; format: functional; conditions: 9.37 µM
T3 sequence (whole entry): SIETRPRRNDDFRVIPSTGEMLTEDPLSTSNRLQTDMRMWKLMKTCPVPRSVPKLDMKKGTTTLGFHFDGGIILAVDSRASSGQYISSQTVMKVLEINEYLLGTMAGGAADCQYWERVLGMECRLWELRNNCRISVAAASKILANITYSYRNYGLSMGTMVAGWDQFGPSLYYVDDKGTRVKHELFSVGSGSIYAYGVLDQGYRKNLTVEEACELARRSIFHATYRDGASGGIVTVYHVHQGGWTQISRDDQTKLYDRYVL

Homo sapiens = species: Homo sapiens; assay: To identify inhibition of the IFN signalling (Jak-Stat) pathway via expression of an eGFP reporter gene under the control of an IFN-stimulated response element (ISRE) containing MxA promoter.; format: functional; conditions: 30 µM
[7] = molecular target: T4, Tyrosyl-tRNA synthetase, putative (Trypanosoma cruzi (strain CL Brener)) (UniProt Q4DSP6); assay: Trypanosoma cruzi tyrosyl tRNA synthetase (TcYRS) _High Tyrosine SOP; format: functional; conditions: 30 µM; also: in the data most compounds retested in dose-response had high values
T4 sequence (whole entry): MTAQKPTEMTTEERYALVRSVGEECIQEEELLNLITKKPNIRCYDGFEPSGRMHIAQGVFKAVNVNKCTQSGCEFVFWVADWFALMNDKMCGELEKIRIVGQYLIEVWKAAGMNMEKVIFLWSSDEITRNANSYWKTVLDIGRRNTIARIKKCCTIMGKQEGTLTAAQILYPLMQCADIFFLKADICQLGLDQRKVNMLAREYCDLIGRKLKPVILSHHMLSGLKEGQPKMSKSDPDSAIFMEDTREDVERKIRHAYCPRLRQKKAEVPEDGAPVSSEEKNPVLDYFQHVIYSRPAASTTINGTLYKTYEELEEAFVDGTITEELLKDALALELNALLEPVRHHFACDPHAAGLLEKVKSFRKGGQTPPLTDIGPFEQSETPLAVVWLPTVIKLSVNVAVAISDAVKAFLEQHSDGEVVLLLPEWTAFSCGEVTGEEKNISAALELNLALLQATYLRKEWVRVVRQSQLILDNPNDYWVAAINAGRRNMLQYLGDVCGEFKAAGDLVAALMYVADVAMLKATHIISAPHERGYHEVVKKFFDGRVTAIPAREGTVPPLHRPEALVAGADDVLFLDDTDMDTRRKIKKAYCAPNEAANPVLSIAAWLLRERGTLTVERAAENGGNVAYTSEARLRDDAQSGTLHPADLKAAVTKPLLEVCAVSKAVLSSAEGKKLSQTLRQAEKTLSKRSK

[8] = molecular target: T4, Tyrosyl-tRNA synthetase, putative (Trypanosoma cruzi (strain CL Brener)); assay: Trypanosoma cruzi tyrosyl tRNA synthetase (TcYRS) SOP; format: functional; conditions: 30 µM
[9] = molecular target: Chromo domain-containing protein 1 (Saccharomyces cerevisiae (strain ATCC 204508 / S288c) (Baker's yeast)) (UniProt P32657); assay: ScCHD-1 Enzyme Inhibition Assay; format: functional; conditions: 30 µM; also: in the data most compounds retested in dose-response had high values
Sequence of Chromo domain-containing protein 1 (Saccharomyces cerevisiae (strain ATCC 204508 / S288c) (Baker's yeast)) (P32657 whole entry, the tested form may be a part): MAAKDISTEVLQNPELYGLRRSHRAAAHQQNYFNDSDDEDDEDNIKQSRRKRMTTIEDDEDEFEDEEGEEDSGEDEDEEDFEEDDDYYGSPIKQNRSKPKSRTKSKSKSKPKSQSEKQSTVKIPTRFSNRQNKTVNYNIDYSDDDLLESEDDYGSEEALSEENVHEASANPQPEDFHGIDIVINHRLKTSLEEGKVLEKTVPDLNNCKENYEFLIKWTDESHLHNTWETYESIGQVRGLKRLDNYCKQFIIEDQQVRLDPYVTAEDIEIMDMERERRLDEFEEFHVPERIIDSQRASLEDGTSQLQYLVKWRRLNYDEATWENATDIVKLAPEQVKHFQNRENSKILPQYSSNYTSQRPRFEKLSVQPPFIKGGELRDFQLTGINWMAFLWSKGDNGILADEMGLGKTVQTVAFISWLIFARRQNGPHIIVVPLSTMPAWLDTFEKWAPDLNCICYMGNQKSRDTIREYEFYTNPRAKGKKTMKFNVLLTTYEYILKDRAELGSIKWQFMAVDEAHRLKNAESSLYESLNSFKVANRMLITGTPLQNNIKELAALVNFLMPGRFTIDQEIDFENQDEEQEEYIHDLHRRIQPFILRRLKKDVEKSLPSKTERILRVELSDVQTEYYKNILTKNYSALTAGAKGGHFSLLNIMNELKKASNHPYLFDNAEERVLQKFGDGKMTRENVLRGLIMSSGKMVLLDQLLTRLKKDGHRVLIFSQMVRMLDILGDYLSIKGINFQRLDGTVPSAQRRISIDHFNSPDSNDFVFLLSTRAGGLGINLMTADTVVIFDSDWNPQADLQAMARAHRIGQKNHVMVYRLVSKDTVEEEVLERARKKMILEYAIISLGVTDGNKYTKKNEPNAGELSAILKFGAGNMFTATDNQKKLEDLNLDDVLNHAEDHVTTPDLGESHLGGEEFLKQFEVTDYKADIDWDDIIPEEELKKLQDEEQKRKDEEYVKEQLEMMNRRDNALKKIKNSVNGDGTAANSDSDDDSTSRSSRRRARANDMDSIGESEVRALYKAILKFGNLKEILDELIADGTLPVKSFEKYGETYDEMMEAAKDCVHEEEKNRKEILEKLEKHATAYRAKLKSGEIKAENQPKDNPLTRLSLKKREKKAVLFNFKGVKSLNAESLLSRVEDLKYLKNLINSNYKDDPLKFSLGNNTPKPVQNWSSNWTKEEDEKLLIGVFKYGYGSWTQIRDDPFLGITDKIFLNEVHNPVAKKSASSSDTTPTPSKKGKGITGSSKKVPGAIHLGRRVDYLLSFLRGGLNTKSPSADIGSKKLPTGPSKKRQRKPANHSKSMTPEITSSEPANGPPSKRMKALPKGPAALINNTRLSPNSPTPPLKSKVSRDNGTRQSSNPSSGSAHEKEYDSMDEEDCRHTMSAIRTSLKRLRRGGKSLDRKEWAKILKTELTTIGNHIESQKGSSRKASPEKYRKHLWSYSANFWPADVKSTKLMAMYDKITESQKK

Sequence of Sialic acid-binding Ig-like lectin 9 (Homo sapiens) (Q9Y336 whole entry): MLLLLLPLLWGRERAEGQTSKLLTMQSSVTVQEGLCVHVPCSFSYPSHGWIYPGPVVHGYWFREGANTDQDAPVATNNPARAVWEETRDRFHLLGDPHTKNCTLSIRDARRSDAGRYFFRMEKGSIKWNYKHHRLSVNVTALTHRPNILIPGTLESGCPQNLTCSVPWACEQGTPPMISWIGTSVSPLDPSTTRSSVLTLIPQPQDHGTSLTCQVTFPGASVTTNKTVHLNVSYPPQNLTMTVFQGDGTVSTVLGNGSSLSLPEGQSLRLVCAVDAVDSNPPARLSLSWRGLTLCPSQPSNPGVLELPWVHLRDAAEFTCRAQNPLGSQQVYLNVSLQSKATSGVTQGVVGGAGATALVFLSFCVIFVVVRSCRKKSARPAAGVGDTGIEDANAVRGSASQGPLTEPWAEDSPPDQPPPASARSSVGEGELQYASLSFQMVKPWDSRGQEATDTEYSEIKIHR
Sequence of Protein translocase subunit SecA (Escherichia coli (strain K12)) (P10408 whole entry): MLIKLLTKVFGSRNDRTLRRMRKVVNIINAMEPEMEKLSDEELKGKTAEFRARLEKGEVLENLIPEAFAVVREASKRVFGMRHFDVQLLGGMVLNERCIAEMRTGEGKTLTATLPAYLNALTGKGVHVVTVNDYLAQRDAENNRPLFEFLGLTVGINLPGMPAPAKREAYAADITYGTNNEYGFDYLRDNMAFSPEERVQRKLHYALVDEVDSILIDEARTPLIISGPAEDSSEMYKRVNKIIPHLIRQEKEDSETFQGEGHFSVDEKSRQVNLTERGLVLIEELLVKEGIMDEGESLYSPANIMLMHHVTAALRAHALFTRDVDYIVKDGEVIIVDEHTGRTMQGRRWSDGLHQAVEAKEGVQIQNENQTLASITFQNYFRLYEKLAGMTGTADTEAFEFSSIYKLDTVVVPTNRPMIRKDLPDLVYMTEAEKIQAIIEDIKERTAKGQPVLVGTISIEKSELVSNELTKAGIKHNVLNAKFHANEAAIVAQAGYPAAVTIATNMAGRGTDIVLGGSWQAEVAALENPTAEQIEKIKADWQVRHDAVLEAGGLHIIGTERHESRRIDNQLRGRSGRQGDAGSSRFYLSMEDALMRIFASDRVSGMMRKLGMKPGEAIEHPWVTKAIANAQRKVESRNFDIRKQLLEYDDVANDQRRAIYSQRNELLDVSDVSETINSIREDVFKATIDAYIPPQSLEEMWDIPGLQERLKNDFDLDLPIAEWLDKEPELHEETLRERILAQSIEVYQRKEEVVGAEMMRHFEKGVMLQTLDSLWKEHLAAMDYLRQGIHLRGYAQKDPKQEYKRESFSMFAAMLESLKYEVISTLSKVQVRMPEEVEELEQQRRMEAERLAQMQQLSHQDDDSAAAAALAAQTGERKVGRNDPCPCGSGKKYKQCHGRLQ

Row | Structure (SMILES) | Percent Effect [1] [%] | Percent Effect [2] [%] | Percent Effect [3] [%] | Percent Effect [4] [%] | Percent Effect (Trypanosoma cruzi) [%] | Percent Effect [5] [%] | Percent Effect [6] [%] | Percent Effect (Homo sapiens) [%] | Percent Effect [7] [%] | Percent Effect [8] [%] | Percent Effect [9] [%]
1 | CCN1CCN(c2ncc(-c3cc(C)no3)c(-c3ccoc3C)n2)CC1 | -4.09 | 12.2 | 5 | 3.93 | 1.98 | -3.48 | 6.4 | -1.91 | 2.15 | 6.49 | -24.9
2 | NC(=O)C1CN(C(=O)Nc2cc(Cl)cc(Cl)c2)CCO1 (stereo not drawn) | -2.58 | 0 | 0.0499 | 4.99 | 4.17 | -3.19 | 12.1 | 22.7 | 4.17 | 11.1 | 2.8
3 | COCCNC(=O)[C@H]1CN(Cc2scnc2C)C[C@H]2OCC[C@@H]12 | -3.71 | 5.48 | 0.0499 | 5.36 | 3.77 | 1.2 | 1.11 | 4.51 | 5.21 | 16.1 | 1.51
4 | Cc1noc(C(C)C)c1C(=O)NCC(c1cccc(F)c1)N(C)C (stereo not drawn) | 0.211 | -2.53 | 0.144 | -2.52 | -1.6 | 5.32 | -7.45 | 2.06 | 2.46 | -8.86 | 2.02
5 | Cc1nc(CN2C[C@@H]3CN(C(=O)c4ccnnc4)C[C@@H]3C2=O)cs1 | -4.78 | 5.41 | 6.23 | 4.54 | -0.684 | 2.23 | 11.6 | -22.8 | 3.24 | 7.69 | 4.63
6 | CCc1nc(C)c([C@H]2CN(C)C[C@@H]2C(=O)Nc2ccc(OC)cc2)[nH]1 | -5.53 | 5.41 | -1.46 | 2.65 | 1.16 | -2.86 | 8.28 | 1.5 | 8.99 | 12.2 | -4.67
7 | COCC1CCN(C(=O)c2cccc(S(=O)(=O)NCC3(C)COC3)c2)C1 (stereo not drawn) | -8.36 | 5.41 | 0.667 | 24.4 | 1.07 | 3.23 | 1.63 | 9.82 | 6.45 | 13.6 | -4.61
8 | CN(CCOc1cccc(CNC(=O)C2CC2)c1)C1CCOCC1 | -3.16 | 0 | 2.77 | -1.13 | 4.44 | 3.33 | -3.45 | -3.27 | -0.529 | 2.44 | 0.329
